Screening data from PubChem BioAssay.
Only some compounds are listed: those with a hit (about 4.2% of all), similar ones and a draw of the others.
GDH-TPI counter-1: GDH-TPI coupling enzyme inhibitors, primary screen, artefact control for M. tuberculosis FBA inhibitor project, biochemical, absorbance, full deck | AID 588335, 2011 | 1.2% of 360,000 active | GDH-TPI coupled enzyme counterscreen, NADH absorbance | inhibition, % at 4.8 µM; in the data active means inhibition above about 30%;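 further: 0% = DMSO wells and 100% = wells lacking the enzyme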
PrPC TRFRET: inhibitors of human cell surface prion protein PrPC, primary screen, cell-based, TR-FRET. Major prion protein (Homo sapiens), P04156. TR-FRET read-out. 0.43% of 370,000 active. inhibition, % at 13.8 µM; in the data active means inhibition above about 24%; further: 0% = median of the test wells and 100% = reference compound wells
Mtb FBA inh: Mtb FBA enzyme inhibitors, primary screen, biochemical, fluorescence, strain H37Rv. purified M. tuberculosis FBA, fluorescence read-out. 2.3% of 360,000 active. inhibition, % at 1 µM;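 further: 0% = vehicle and 100% = reference inhibitor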
BJeLR lethal: MLPCN primary cell-based screen for lethality selective to Ras in HRASV12 cells; BJeLR (HRASV12) viability, CellTiter-Glo ATP luminescence, 48 h; inhibition, % (concentration not given with the values); 0.17% of 300,000 active; in the data active means inhibition above about 50%
RecA splice inh: Mtb RecA intein splicing inhibitors, primary screen, biochemical, fluorescence, HTS | cell-free RecA intein splicing | inhibition, % (test concentration not listed) | 0.75% of 290,000 active | Protein RecA (Mycobacterium tuberculosis (strain ATCC 25618 / H37Rv)), P9WHJ3; in the data active means inhibition above about 30%;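 further: 0% = vehicle wells and 100% = reference inhibitor control wells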
Mtb FBA confirm: M. tuberculosis aldolase blockers, biochemical, fluorescence, strain H37Rv, confirmation; shares compounds with Mtb FBA inh; purified M. tuberculosis FBA, fluorescence read-out; inhibition, % at 1 µM; 78% of 5,600 active; AID 651616, 2012;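 further: 0% = vehicle wells and 100% = reference inhibitor wells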
GDH-TPI counter-2: GDH-TPI coupling enzyme inhibitors, artefact control for M. tuberculosis FBA inhibitor project, biochemical, fluorescence, high throughput; shares compounds with Mtb FBA inh; GDH-TPI coupled enzyme counterscreen; inhibition, % at 1 µM; 81% of 5,600 active; AID 652141, 2013; in the data active means inhibition above about 10%
An asterisk follows results filed as active; . = no result given; + = active, no number. Unless noted, no stated cut-off is given here; in the data, active means inhibition above about 27%; inactive means the rest.

SMILES | GDH-TPI counter-1 | PrPC TRFRET | Mtb FBA inh | BJeLR lethal | RecA splice inh | Mtb FBA confirm | GDH-TPI counter-2
O=S(=O)(CC1NCc2cc(F)ccc21)NCCc1ccccc1 (stereo not given) | . | -2 | . | . | . | . | .
COc1ccc(NC(=O)c2ccc(S(=O)(=O)N3CC(C)CC(C)C3)cc2)cc1S(N)(=O)=O (stereo not given) | 18 | -3 | 39* | . | . | 180* | 152*
C/C(=N\Nc1cccc([N+](=O)[O-])c1)c1cc2ccccc2o1 | 2 | -9 | 0 | -20 | -3 | . | .
O=C(CNS(=O)(=O)c1ccccc1)N1CCN(c2ccccn2)CC1 | . | 12 | . | . | . | . | .
CCCCc1cc(=O)oc2cc(C)cc(OCC(=O)Nc3ccccn3)c12 | 14 | -9 | 34* | 2 | 0 | 9 | 2
CCOC(=O)Nc1ccc2c3c(cccc13)-c1ccccc1-2 | 13 | 13 | 57* | . | . | 70* | 61*
CC(=O)c1sc2nc(C)cc(C)c2c1N | 19 | -31 | 22 | -3 | -89 | . | .
COC(=O)CSc1nccc(-c2ccc(F)cc2)c1C#N | 1 | 2 | 1 | 3 | -4 | . | .
O=S(=O)(Nc1cccc(-c2cn3cccnc3n2)c1)c1ccc(F)cc1 | 27 | 6 | 38* | -3 | 2 | 83* | 81*
CCN1/C(=C\c2ccc3cc(C)ccc3[n+]2CC)Sc2cc(C)c(C)cc21 | 1 | -15 | -4 | 38 | 1 | . | .
COc1ccc2[nH]c(C)cc(=O)c2c1 | 7 | -2 | 13 | 5 | -2 | . | .
COC(=O)[C@@]12CCCCC3=C1N(CCC3)C(=O)[C@H]2CC(=O)NCC1CCCCC1 | . | 0 | . | . | . | . | .
CCN(CC)C(=O)CC[C@@H]1CC[C@]2(CCCN(Cc3nccs3)C2)O1 | . | -10 | . | . | . | . | .
c1csc(-c2cn3ccc4ccccc4c3n2)c1 | 5 | 6 | 47* | 0 | -2 | -4 | -2
O=C(CSc1ccccc1)NC1CCCCN(Cc2cccc(Cl)c2)C1=O (stereo not given) | . | 4 | . | . | . | . | .
CN(C)C(C(=O)NC1CCCCC1)c1ccc(Cl)cc1 (stereo not given) | -10 | 4 | 2 | 7 | -1 | . | .
C=COCCCNc1ncnc2sc(-c3ccccc3)cc12 | 13 | -3 | 38* | -2 | 5 | 51* | 40*
CC(=O)N1CCN(c2ccc(NC(=O)c3ccc([N+](=O)[O-])o3)cc2Cl)CC1 | 10 | 10 | -6 | -4 | -2 | . | .
Cc1cc(C)c2cc(C#N)c(N3CCCC3)nc2c1 | 1 | -4 | 36* | . | . | 2 | 2
COc1ccc(C2=NN(c3ccccc3)C(c3ccc(OC)c(OC)c3)C2)cc1 (stereo not given) | 11 | 7 | 80* | 1 | 3 | 53* | 51*
CCN(C(=O)COC(=O)c1oc2ccc(OC)cc2c1C)C1CCCCC1 | -2 | -7 | 30* | -7 | 0 | 103* | 78*
COc1ccc2oc(C(=O)OCC(=O)NC3CCCC3)c(C)c2c1 | 8 | -3 | 38* | 5 | 1 | 132* | 113*
Cn1cc(C(=O)N2CCN(C(=O)c3ccco3)CC2)c2c3ccccc3n(C)c2c1=O | 15 | -8 | 37* | -21 | -3 | -2 | -3
